Compound activity from PubChem BioAssay.
PI5P4Ka inh: inhibitors of human PI5P4K alpha; P48426; PI5P4Kalpha enzyme, ADP-Glo luminescence, 60 min; hits give low values; max response, %; 330,000 compounds, 1.2% hits; AID 652105; active = max response of -50% or lower; inconclusive = between -30% and -50%; inactive = -30% or higher; note: value at the top dose of about 77 µM; % is set by controls: 0 for no effect and ±100 for the full control effect
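qHTS, 1536-well: enzyme/substrate mix, compound by pin tool, 5 microM ATP final; RT 60 min; ADP-Glo reagents 1 (45 min) then 2 (30 min); luminescence.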
HP1b binding inh: HP1-beta chromodomain-methylated histone interaction inhibition | P83916 | AID 540317 | 390,000 compounds, 0.56% hits | Potency, µM (top dose mostly 114 µM), for the others: top-dose activity change, negative = inhibition, hits mostly inhibitors | AlphaScreen HP1-beta / biotin-H3K9me3 peptide binding; note: potency is the fitted concentration of half-maximal effect; nearly all actives have a fitted effect of over 70% in size
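AlphaScreen: HP1-beta (50 nM) preformed 30 min with biotin-H3(1-18)K9me3 peptide (50 nM) in PBS pH 7.4, 0.01% Tween-20. Compound added for 30 min at RT, then streptavidin donor/nickel chelate acceptor beads (10 ug/mL) for 30 min.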
JMJD2A Tudor inh: blocks the human JMJD2A Tudor domain; O75164; 390,000 compounds, 4.4% hits; AID 504339; AlphaScreen JMJD2A-Tudor / H3K4me3 peptide binding; Potency, µM (highest dose often 114 µM), inactives show at the top dose activity change, negative = inhibition, hits mostly inhibitors; note: potency is the fitted concentration of half-maximal effect; % is set by controls: 0 for no effect and ±100 for the full control effect; nearly all actives have a fitted effect of over 50% in size
PLK1 PBD block: inhibitors of human PLK1 polo-box domain binding. Plk1 PBD binding of FITC phosphopeptide, fluorescence polarization. 360,000 compounds, 2.8% hits. Potency, µM, for inactives: max response, negative = inhibition, most hits filed as inhibitors. P53350. AID 720504; note: potency is the fitted concentration of half-maximal effect; series mostly up to about 57 µM; % is set by controls: 0 for no effect and ±100 for the full control effect; nearly all actives have a fitted effect of over 65% in size
BAZ2B block: inhibitors of human BAZ2B bromodomain; Potency, µM (series often up to 114 µM), for the others: at the highest dose activity change, negative = inhibition, actives largely listed as inhibitors; AlphaScreen BAZ2B-H3K14Ac peptide displacement; Q9UIF8; 360,000 compounds, 4.4% hits; note: potency is the fitted concentration of half-maximal effect; % is set by controls: 0 for no effect and ±100 for the full control effect; nearly all actives have a fitted effect of over 60% in size
Target sequence (Q9UIF8 whole entry, looked up): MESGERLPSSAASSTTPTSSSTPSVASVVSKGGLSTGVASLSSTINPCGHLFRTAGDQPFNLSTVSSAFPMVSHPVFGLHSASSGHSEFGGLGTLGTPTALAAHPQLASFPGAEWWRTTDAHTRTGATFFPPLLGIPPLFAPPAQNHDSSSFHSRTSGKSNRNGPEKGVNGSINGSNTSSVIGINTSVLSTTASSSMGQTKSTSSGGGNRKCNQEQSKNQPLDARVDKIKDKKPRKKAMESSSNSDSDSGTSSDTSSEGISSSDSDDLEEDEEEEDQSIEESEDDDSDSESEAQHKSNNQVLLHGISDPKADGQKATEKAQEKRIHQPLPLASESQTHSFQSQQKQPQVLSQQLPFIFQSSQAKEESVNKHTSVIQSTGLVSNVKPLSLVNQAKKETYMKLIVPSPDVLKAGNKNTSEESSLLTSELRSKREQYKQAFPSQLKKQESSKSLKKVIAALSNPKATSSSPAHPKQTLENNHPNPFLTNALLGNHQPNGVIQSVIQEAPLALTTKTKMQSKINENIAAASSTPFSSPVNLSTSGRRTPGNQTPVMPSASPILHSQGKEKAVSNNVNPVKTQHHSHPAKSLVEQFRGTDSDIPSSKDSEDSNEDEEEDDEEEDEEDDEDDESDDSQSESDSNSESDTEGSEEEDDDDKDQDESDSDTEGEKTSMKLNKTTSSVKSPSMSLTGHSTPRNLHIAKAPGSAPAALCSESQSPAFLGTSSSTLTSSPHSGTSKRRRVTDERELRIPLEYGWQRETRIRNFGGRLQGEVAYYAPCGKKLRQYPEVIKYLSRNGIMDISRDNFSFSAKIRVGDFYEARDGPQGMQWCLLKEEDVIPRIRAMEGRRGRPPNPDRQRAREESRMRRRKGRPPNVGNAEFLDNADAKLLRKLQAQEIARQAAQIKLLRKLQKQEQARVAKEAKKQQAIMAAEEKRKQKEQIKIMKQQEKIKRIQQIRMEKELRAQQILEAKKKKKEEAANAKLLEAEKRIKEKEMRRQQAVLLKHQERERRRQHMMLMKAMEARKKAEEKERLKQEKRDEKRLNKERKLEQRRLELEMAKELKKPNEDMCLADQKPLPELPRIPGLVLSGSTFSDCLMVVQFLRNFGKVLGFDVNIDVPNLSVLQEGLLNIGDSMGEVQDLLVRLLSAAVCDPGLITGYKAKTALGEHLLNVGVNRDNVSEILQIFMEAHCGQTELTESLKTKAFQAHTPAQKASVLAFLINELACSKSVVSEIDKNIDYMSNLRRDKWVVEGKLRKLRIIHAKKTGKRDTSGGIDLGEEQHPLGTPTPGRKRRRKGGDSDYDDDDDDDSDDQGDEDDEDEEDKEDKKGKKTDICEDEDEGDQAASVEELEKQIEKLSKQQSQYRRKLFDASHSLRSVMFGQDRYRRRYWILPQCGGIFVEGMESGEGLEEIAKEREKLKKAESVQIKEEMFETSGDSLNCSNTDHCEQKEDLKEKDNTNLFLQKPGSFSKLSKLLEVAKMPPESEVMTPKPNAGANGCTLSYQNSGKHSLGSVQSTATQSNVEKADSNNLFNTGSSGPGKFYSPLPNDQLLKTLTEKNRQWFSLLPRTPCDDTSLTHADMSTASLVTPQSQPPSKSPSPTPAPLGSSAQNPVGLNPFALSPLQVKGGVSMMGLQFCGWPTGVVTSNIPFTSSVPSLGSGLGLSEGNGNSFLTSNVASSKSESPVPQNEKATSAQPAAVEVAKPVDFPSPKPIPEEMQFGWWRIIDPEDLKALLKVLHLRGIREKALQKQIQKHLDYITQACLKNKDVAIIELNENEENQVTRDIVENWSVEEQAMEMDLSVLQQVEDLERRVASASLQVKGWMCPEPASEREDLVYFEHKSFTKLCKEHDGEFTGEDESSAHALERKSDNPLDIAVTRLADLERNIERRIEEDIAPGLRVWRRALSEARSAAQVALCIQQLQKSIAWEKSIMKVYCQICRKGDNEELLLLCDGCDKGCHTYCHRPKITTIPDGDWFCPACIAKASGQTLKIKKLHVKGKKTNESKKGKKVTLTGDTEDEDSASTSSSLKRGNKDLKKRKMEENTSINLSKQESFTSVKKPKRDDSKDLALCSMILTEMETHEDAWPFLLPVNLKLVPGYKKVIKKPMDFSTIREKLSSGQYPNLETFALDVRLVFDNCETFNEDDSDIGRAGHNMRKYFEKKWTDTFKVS
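In this displacement format the biotinylated H3(5-23) peptide acetylated at Lys14 serves as ligand at 50 nM, with BAZ2B at 50 nM in PBS pH 7.4 containing 0.01% Tween-20. Donor and acceptor beads are 10 ug/mL final.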
G9a inh: inhibitors of human histone lysine methyltransferase G9a | Q96KQ7 | G9a H3K9 monomethylation, AlphaScreen, 2 h | Potency, µM (highest dose often 102 µM), inactives show at the highest dose activity, negative = inhibition, hits mostly inhibitors | 350,000 compounds, 8.8% hits; note: potency is the fitted concentration of half-maximal effect; % is set by controls: 0 for no effect and ±100 for the full control effect; nearly all actives have a fitted effect of over 75% in size
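AlphaScreen read-out: biotin-H3K9 peptide (500 nM) methylation by 20 nM enzyme with 20 uM SAM, 2 h at room temperature after 15 min compound preincubation; anti-monomethyl H3K9 antibody plus donor/acceptor beads, 10 min dark.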
Numbers without * were called inactive; ? = inconclusive; · = no result given; [ ] = remark or other dose. Only some compounds are listed: those with a hit (about 12% of all), similar ones and a draw of the others. Unless noted, calls come from the whole dose curve; as a rule, active = well fitted curve in the direction sought with a large enough effect; inconclusive = small, poorly fitted or top-dose-only effect, or another doubt; inactive = no such curve, though single readings can be large; an effect the other way counts as inactive or inconclusive.

SMILES | PI5P4Ka inh | HP1b binding inh | JMJD2A Tudor inh | PLK1 PBD block | BAZ2B block | G9a inh
O=C(Nc1cc(S(=O)(=O)Nc2ccc(Cl)cc2)ccc1O)c1ccc(S(=O)(=O)N2CCCCCC2)cc1 | -18 | -18% | -21% | 12µM* | ? | -115%[59 µM]
O=C1NC(=Nc2ccccc2)S/C1=C\c1cccn1-c1ccccc1 | -6 | -5% | ? | -10% | ? | ?
CCCC(C)c1nnc(NC(=O)CS(=O)(=O)Cc2ccccc2)s1 (centres undefined) | -25 | ? | -29% | 14µM* | -6% | 8.9µM*
CCCC1Cc2c(sc3ncnc(N)c23)CO1 (centres undefined) | -20 | 60% | -6% | -10% | 5% | 45µM*
CCOC(=O)c1ccc(S(=O)(=O)NNC(=O)c2cccc(N(C)C)c2)cc1 | 1 | 10% | -19% | -12% | · | 11µM*
CCCC1=[N+](CC)CCn2c(C)ccc21 | · | 6% | ? | -2% | 8% | 14µM*
CCOC(=O)C(NC(=O)N(C)C)(Nc1sc(C)c(CC)c1C#N)C(F)(F)F (centres undefined) | -21 | -9% | -28% | -28% | -3% | 8.9µM*
O=C(NC(Cc1ccccc1)c1nc2ccccc2[nH]1)C1CC(=O)N(c2ccc3c(c2)OCCO3)C1 (centres undefined) | -2 | 35% | ? | 3% | ? | 13µM*
Cc1cc(NC(=O)c2cc(C)on2)no1 | · | 30% | -12% | 2% | -4% | -45%
O=C1CSC(c2ccco2)N1 (centres undefined) | 0 | 27% | -4% | -8% | 1% | 79µM*
COc1ccc(OC)c(/C=C2\SC(=S)N(NS(=O)(=O)c3ccc(C)cc3)C2=O)c1 | -67* | ? | 50µM* | 27µM* | ? | 5%[2.33 µM]
COc1ccc(N2CCN(Cc3nc4ccsc4c(=O)[nH]3)CC2)cc1 | · | 7% | 56µM* | 0% | ? | ?
COc1ccc(NC(=O)N2CCCC3(CCN(S(=O)(=O)c4ccccc4)CC3)C2)cc1 | · | · | · | · | · | 4%[12.7 µM]
Cc1[nH]c(=O)[nH]c(=O)c1NC(=O)c1ccccc1[N+](=O)[O-] | -1 | · | · | 2% | · | ·
CC(C)c1c(C(=O)N/N=C/C=C/c2ccccc2)nnn1-c1nonc1N | -7 | 59% | 18% | 7% | -16% | 64%
CC(=O)Nc1ccc(S(=O)(=O)Nc2ccc(Nc3ccccc3)cc2)cc1 | -9 | ? | ? | -9% | -37% | 40µM*
Cc1occc1C(=O)Nc1ccc(S(N)(=O)=O)cc1 | -23 | ? | 22µM* | 21µM* | -13% | ·
COc1ccc(C2c3c(-c4ccccc4O)n[nH]c3C(=O)N2Cc2ccco2)cc1OC (centres undefined) | 0 | -24% | ? | -21% | 56µM* | -35%
Cc1ccccc1Nc1ncnc2c1c(-c1ccccc1)cn2-c1ccc(F)cc1 | · | 37% | -9% | · | -1% | 5%[59 µM]
Cc1ccccc1NC(=O)CSc1n[nH]c(-c2ccccn2)n1 | -5 | 60% | 3.5µM* | 3% | 2.8µM* | 12%
COc1ccc(OCCOCCN2CCN(C)CC2)cc1 | 0 | ? | 18µM* | 1% | 50µM* | 22µM*
Nc1cc2c([N+](=O)[O-])cccc2o1 | -25 | -24% | -22% | -11% | 56µM* | 3%[2.33 µM]
CCOc1ccc(S(=O)(=O)NCCC(=O)NCC(c2ccco2)N2CCCCC2)cc1 (centres undefined) | 1 | 21% | -14% | -6% | 7% | 16%[12.7 µM]
COc1ccc(-n2nc3c(c2NC(=O)c2cc4ccccc4o2)CS(=O)(=O)C3)cc1 | -10 | 8% | -15% | -8% | -13% | ·
COc1ccc(-c2cc3nc(C)c(CCC(=O)Nc4ccccc4C(C)=O)c(C)n3n2)c(OC)c1 | · | 39% | -2% | · | -3% | -7%[59 µM]
SMILES | PI5P4Ka inh | HP1b binding inh | JMJD2A Tudor inh | PLK1 PBD block | BAZ2B block | G9a inh
O=C(NCC1CCCO1)c1ccc2c(=O)n(-c3ccc(F)cc3)c(=S)[nH]c2c1 (centres undefined) | 2 | 62% | -8% | 2% | -13% | ?
O=C(N/N=C/c1ccc(-c2ccc(Cl)c(C(=O)O)c2)o1)c1cc2c(ccc3ccccc32)o1 | -80* | ? | -8%[11.4 µM] | ? | 28µM* | ·
CCCc1cc(=O)[nH]c(SCc2nc(-c3ccc(OCC)cc3)no2)n1 | · | 22%[57 µM] | -14% | · | 0% | 20%[59 µM]
CC1CCC(C(C)C)C(OC(=O)COC(=O)c2ccc(N)cc2)C1 (centres undefined) | 26 | 34% | -18% | -9% | 9% | ?
CCC(CC)C(=O)N1CCN(c2ccccc2)CC1 | -2 | 35% | -17% | -14% | -17% | 79µM*
COCCN(C(=O)C1CCN(C(=O)c2ccccc2C)CC1)c1c(N)n(CC(C)C)c(=O)[nH]c1=O | 2 | -12% | 89µM* | ? | ? | 1.6µM*
COc1ccc(NC(=O)CSc2nc(-c3ccc(OC)cc3)cc(=O)[nH]2)cc1 | · | 42% | -5% | · | 20% | 36%[59 µM]
CCCCNC(=S)N1CCN(C)CC1 | 0 | 45µM* | 11µM* | -20% | 40µM* | 11µM*
COc1ccc(NC(=O)C2CCC(CNS(=O)(=O)c3cccc4nsnc34)CC2)cc1OC (centres undefined) | · | 15% | -5% | · | -7% | -28%[59 µM]
CC1(C)CC(=O)c2sc(NS(=O)(=O)c3ccc(F)cc3)nc2C1 | -13 | 47% | -10% | -25% | -25% | 79µM*
COc1ccc(N2CCN(c3ccc(-c4nc(-c5ccccc5)no4)cc3[N+](=O)[O-])CC2)cc1 | · | 0% | -21% | · | -39% | -42%[59 µM]
Cc1ccc(Cl)cc1Nc1nn2c(=O)c3ccc(C(=O)NC4CCCCC4)cc3nc2s1 | · | 1% | -11% | · | -18% | -20%[59 µM]
CCc1ccccc1NC(=O)CSc1nc(-c2ccccc2)nn1C(=O)c1cccc([N+](=O)[O-])c1 | · | · | · | · | 8%[57.1 µM] | 9%[59 µM]
COc1ccc(-c2nc3cnc(N4CCOCC4)nc3n(CCC#N)c2=O)cc1 | · | · | · | · | · | -6%[12.7 µM]
COc1ccc(C(=O)COC(=O)CNC(=O)c2ccccc2)cc1F | -11 | 18% | -8% | 6% | 17% | ?
O=C1CCCCCN1Sc1ccccc1 | 0 | 54% | -7% | 1.1µM* | 1% | 10µM*
Cc1ccc(Cl)cc1NC(=O)C[n+]1ccc(Cc2ccc([N+](=O)[O-])cc2)cc1 | 0 | 21% | ? | 2% | -4% | 25µM*
